Experimental data: PubChem BioAssay AID1851 (National Center for Advancing Translational Sciences (NCATS), 2009)
The campaign covered roughly 16,000 compounds. About 4,000 (25%) were called active. About 26% were inconclusive and are not listed. A selection follows. A number with no mark means an inactive call. Calls follow the shape of the dose curve; as a rule, active = well fitted curve in the direction sought with a large enough effect; inconclusive = small, poorly fitted or top-dose-only effect, or effect the other way; inactive = no such curve, though single readings can be large or run the other way.

Molecular target: Cytochrome P450 2C9 (Homo sapiens) (UniProt P11712)
Sequence (P11712 whole entry, looked up): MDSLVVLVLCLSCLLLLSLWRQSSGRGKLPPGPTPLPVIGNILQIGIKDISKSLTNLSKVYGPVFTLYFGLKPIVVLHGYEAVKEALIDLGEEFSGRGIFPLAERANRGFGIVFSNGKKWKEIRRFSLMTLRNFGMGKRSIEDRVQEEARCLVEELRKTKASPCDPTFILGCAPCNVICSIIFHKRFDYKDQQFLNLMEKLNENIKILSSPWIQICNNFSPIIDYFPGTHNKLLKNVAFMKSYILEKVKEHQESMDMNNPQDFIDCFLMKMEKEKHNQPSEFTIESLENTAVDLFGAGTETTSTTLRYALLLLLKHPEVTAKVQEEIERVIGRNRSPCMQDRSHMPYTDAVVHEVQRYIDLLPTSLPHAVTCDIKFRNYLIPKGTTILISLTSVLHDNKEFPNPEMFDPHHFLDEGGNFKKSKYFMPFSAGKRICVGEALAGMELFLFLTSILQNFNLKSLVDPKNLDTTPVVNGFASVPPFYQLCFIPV
Test: Cytochrome panel assay with activity outcomes
Settings: recombinant CYP, pro-luciferin dealkylation, luminescence, p450-cyp2c9; series mostly up to 57.1 µM
% is scaled to controls: 0 for no effect and ±100 for the full control effect.

Row | SMILES | AC50 | activity, negative = inhibition
1 | Oc1cc2c(c(Cl)c1O)CCNC[C@H]2c1ccccc1 | inactive | –
2 | O=c1c(-c2cccs2)nc2cnc(Oc3ccccc3)nc2n1C1CC1 | 3.16 µM (active) | –
3 | COc1cccc(Cn2c(=O)cnc3cnc(Nc4cccc(OC)c4)nc32)c1 | 2 µM (active) | –
4 | O=C(Cc1csc(Nc2nc(=S)[nH]c3ccccc23)n1)NCc1cccc(Cl)c1 | 0.0631 µM (active) | –
5 | NCC[C@H]1CCC[C@H](CCN)N1 | inactive | –
6 | CC(C)(C)N(NC(=O)c1ccccc1)C(=O)c1cccc(C(=O)N(NC(=O)c2ccccc2)C(C)(C)C)c1 | 15.8 µM (active) | –
7 | COc1ccccc1C(=O)N/C(=C/c1ccc(Br)cc1)C(=O)NCC(=O)O | 15.8 µM (active) | –
8 | COc1cc(C(=O)NC(=S)Nc2ccc3oc(=O)ccc3c2)cc(OC)c1OC | inactive | –
9 | O=C(Nc1ccnc(-c2cccnc2)n1)c1ccccc1Cl | 15.8 µM (active) | –
10 | CCCN(C(=S)Nc1ccccc1)C1CCS(=O)(=O)C1 (stereo not given) | inactive | –
11 | COc1ccccc1-c1nc(N2CCN(C)CC2)c2ccccc2n1 | – | 11.5% [at 2.29 µM]
12 | NC(N)=NN=Cc1c(Cl)cccc1Cl | inactive | –
13 | CN(C)Cc1ccccc1-c1nc(N(C)Cc2ccco2)c2ccccc2n1 | – | 11.9% [at 2.29 µM]
14 | Cc1cccc(CNc2cc(-c3ccccc3Cl)ncn2)c1 | – | 4.64% [at 2.29 µM]
15 | O=C(CCNC(=O)Cn1ccc2ccccc2c1=O)NCCCN1CCN(c2ccc(F)cc2)CC1 | inactive | –
16 | O=C(O)C/C(=C\c1ccco1)C(=O)O | – | 4.79% [at 11.4 µM]

Row | SMILES | AC50 | activity, negative = inhibition
17 | CCCC(=O)N1CCN(c2ccc(NC(=O)c3ccc(OCC)c([N+](=O)[O-])c3)cc2)CC1 | inactive | –
18 | COc1ccc(CNc2nc3ccccc3n2Cc2ccccc2)cc1OC | 8.91 µM (active) | –
19 | CCC(O)CNc1nc(-n2nc(C)cc2C)nc2sc3c(c12)CC(C)(C)OC3 (stereo not given) | 14.1 µM (active) | –
20 | O=C(O)CP(=O)(O)O | inactive | –
21 | O=C(O)c1ccccc1NCn1c(=S)sc2ccccc21 | – | -5.72% [at 11.4 µM]
22 | CC(Oc1ccc(Cl)cc1)C(=O)/C=C/N(C)C (stereo not given) | 12.6 µM (active) | –
23 | Cc1cc(C)c2cc(C#N)c(NCCOC(=O)c3ccccc3C)nc2c1 | 2.51 µM (active) | –
24 | CCC[C@H]1C(=O)N2C(N(C)C)=Nc3ccc(C)cc3N2C1=O | inactive | –
25 | COc1ccccc1NC(=O)Nc1nc(-c2cccnc2)nc2ccccc12 | inactive | –
26 | CC1=NN(c2ccccc2)C(=O)/C1=C\N1CC(C)OC(C)C1 (stereo not given) | inactive | –
27 | O=C(c1cnccn1)N1CCC[C@@]2(CCN(c3ccccn3)C2)C1 | inactive | –
28 | O=C(c1cc(C(F)(F)F)cc(C(F)(F)F)c1)N1CCC[C@@]2(CCN(Cc3ccccc3)C2)C1 | inactive | –
29 | CCOC(=O)CSc1n[nH]c(-c2cccnc2)n1 | inactive | –
30 | CCCCc1ccc2nc(NC(=O)OC)[nH]c2c1 | – | 1.99% [at 25.6 µM]
31 | CC(C)(C)CC(C)(C)c1ccc(OCOCCOCCO)c(Cc2cc(C(C)(C)CC(C)(C)C)cc(Cc3cc(C(C)(C)CC(C)(C)C)ccc3OCOCCOCCO)c2OCOCCOCCO)c1 | inactive | –
